PubChem BioAssay AID1159580 (chemical genetic matrix, 2015)
Where “and” joins values, the source holds several entries; their conditions need not be identical. Identical values can stand only once. About 2,000 (36%) of roughly 5,500 compounds were called active. Inconclusive results (about 18%) are left out. Cut-off read from the data, not from the text of the source: active = normalized growth mostly below about 0.91 (no sharp cut-off); inconclusive = no clear call, values can overlap the other calls; inactive = mostly above about 0.92. The list shows a part of the results.

Experiment: chemical genetic growth profiling, strain panel (AID 1159580);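 note: tested at 20 µM; growth read once vehicle control cultures reached saturation at 30 °C; 1 = growth at the plate median or of vehicle wells; lower values mean less growth of the strain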
Settings: growth OD

Measured: normalized growth

NNCCc1ccccc1
inactive: S. cerevisiae deletion strains, locus YJR066W, strain TOR1, stronger effect = lower value 0.945 | S. cerevisiae deletion strains, locus YJR075W, strain HOC1, stronger effect = lower value 0.986 | S. cerevisiae deletion strains, locus YKL009W, strain mrt4, stronger effect = lower value 0.995 | S. cerevisiae deletion strains, locus YKL068W, stronger effect = lower value 0.986 | S. cerevisiae deletion strains, locus YKL085W, strain MDH1 (second series), stronger effect = lower value 0.998 | S. cerevisiae deletion strains, locus YKL085W, strain MDH1, stronger effect = lower value 0.998 | S. cerevisiae deletion strains, locus YKL160W, strain elf1, stronger effect = lower value 1 | S. cerevisiae deletion strains, locus YKL190W, strain CNB1, stronger effect = lower value 0.966 | S. cerevisiae deletion strains, locus YKR001C, strain vps1, stronger effect = lower value 0.992 | S. cerevisiae deletion strains, locus YKR026C, strain gcn3, stronger effect = lower value 1.01 | S. cerevisiae deletion strains, locus YKR091W, strain srl3, stronger effect = lower value 1.01 | S. cerevisiae deletion strains, locus YLL001W, strain dnm1, stronger effect = lower value 1 | S. cerevisiae deletion strains, locus YLL026W, stronger effect = lower value 1 | S. cerevisiae deletion strains, locus YLL041C, strain sdh2, stronger effect = lower value 1 | S. cerevisiae deletion strains, locus YLR027C, strain aat2, stronger effect = lower value 1.01 | S. cerevisiae deletion strains, locus YLR039C, strain RIC1, stronger effect = lower value 0.897 | S. cerevisiae deletion strains, locus YLR058C, strain SHM2, stronger effect = lower value 0.974 | S. cerevisiae deletion strains, locus YLR102C, strain apc9, stronger effect = lower value 0.991 | S. cerevisiae deletion strains, locus YLR113W, strain HOG1, stronger effect = lower value 0.987 | S. cerevisiae deletion strains, locus YLR221C, strain rsa3, stronger effect = lower value 1.01 | S. cerevisiae deletion strains, locus YLR258W, strain gsy2, stronger effect = lower value 1.01 | S. cerevisiae deletion strains, locus YLR262C, strain YPT6 (second series), stronger effect = lower value 0.969 | S. cerevisiae deletion strains, locus YLR262C, strain YPT6, stronger effect = lower value 0.858 | S. cerevisiae deletion strains, locus YLR268W, strain sec22, stronger effect = lower value 1.05 | S. cerevisiae deletion strains, locus YLR320W, strain mms22, stronger effect = lower value 1.02 | S. cerevisiae deletion strains, locus YLR330W, strain CHS5, stronger effect = lower value 0.994 | S. cerevisiae deletion strains, locus YLR342W, strain FKS1 (second series), stronger effect = lower value 0.997 | S. cerevisiae deletion strains, locus YLR342W, strain FKS1, stronger effect = lower value 1.02 | S. cerevisiae deletion strains, locus YLR357W, strain rsc2, stronger effect = lower value 0.969 | S. cerevisiae deletion strains, locus YLR370C, strain arc18, stronger effect = lower value 1.01 | S. cerevisiae deletion strains, locus YLR371W, strain rom2, stronger effect = lower value 0.966 | S. cerevisiae deletion strains, locus YLR384C, strain iki3, stronger effect = lower value 1.01 | S. cerevisiae deletion strains, locus YLR418C, strain cdc73, stronger effect = lower value 0.965 | S. cerevisiae deletion strains, locus YML016C, strain PPZ1, stronger effect = lower value 0.989 | S. cerevisiae deletion strains, locus YML032C, strain rad52, stronger effect = lower value 0.996 | S. cerevisiae deletion strains, locus YML120C, strain ndi1, stronger effect = lower value 1.01 | S. cerevisiae deletion strains, locus YML124C, strain tub3, stronger effect = lower value 0.986 | S. cerevisiae deletion strains, locus YMR058W, strain fet3, stronger effect = lower value 1 | S. cerevisiae deletion strains, locus YMR078C, strain ctf18, stronger effect = lower value 0.969 | S. cerevisiae deletion strains, locus YMR125W, strain sto1, stronger effect = lower value 0.999 | S. cerevisiae deletion strains, locus YMR129W, stronger effect = lower value 1 | S. cerevisiae deletion strains, locus YMR205C, strain PFK2, stronger effect = lower value 1.02 | S. cerevisiae deletion strains, locus YMR223W, strain ubp8, stronger effect = lower value 0.95 | S. cerevisiae deletion strains, locus YMR231W, strain pep5, stronger effect = lower value 1.01 | S. cerevisiae deletion strains, locus YMR263W, strain SAP30, stronger effect = lower value 1 | S. cerevisiae deletion strains, locus YMR307W, strain GAS1, stronger effect = lower value 1 | S. cerevisiae deletion strains, locus YNL067W, strain RPL9B, stronger effect = lower value 0.981 | S. cerevisiae deletion strains, locus YNL071W, strain lat1, stronger effect = lower value 1.01 | S. cerevisiae deletion strains, locus YNL128W, strain TEP1, stronger effect = lower value 1.01 | S. cerevisiae deletion strains, locus YNL153C, strain GIM3, stronger effect = lower value 0.99 | S. cerevisiae deletion strains, locus YNL175C, strain NOP13, stronger effect = lower value 1 | S. cerevisiae deletion strains, locus YNL183C, strain NPR1, stronger effect = lower value 0.958 | S. cerevisiae deletion strains, locus YNL197C, strain WHI3, stronger effect = lower value 0.996 | S. cerevisiae deletion strains, locus YNL209W, strain ssb2, stronger effect = lower value 1 | S. cerevisiae deletion strains, locus YNL224C, strain SQS1, stronger effect = lower value 0.99 | S. cerevisiae deletion strains, locus YNL233W, strain BNI4, stronger effect = lower value 0.999 | S. cerevisiae deletion strains, locus YNL248C, strain rpa49, stronger effect = lower value 1.02 | S. cerevisiae deletion strains, locus YNL250W, strain rad50, stronger effect = lower value 0.983 | S. cerevisiae deletion strains, locus YNL271C, strain bni1, stronger effect = lower value 0.994 | S. cerevisiae deletion strains, locus YNL298W, strain CLA4, stronger effect = lower value 0.997 | S. cerevisiae deletion strains, locus YNL307C, strain MCK1, stronger effect = lower value 0.987 | S. cerevisiae deletion strains, locus YNL322C, strain KRE1 (second series), stronger effect = lower value 1.02 | S. cerevisiae deletion strains, locus YNL322C, strain KRE1, stronger effect = lower value 0.988 and 0.996 | S. cerevisiae deletion strains, locus YNR049C, strain mso1, stronger effect = lower value 1.01 | S. cerevisiae deletion strains, locus YNR052C, strain pop2, stronger effect = lower value 0.991 | S. cerevisiae deletion strains, locus YOL006C, strain TOP1, stronger effect = lower value 0.983 | S. cerevisiae deletion strains, locus YOL012C, strain htz1 0.89 | S. cerevisiae deletion strains, locus YOL147C, strain pex11, stronger effect = lower value 0.986 | S. cerevisiae deletion strains, locus YOR001W, strain rrp6, stronger effect = lower value 1.01 | S. cerevisiae deletion strains, locus YOR061W, strain CKA2, stronger effect = lower value 0.964 | S. cerevisiae deletion strains, locus YOR069W, strain VPS5, stronger effect = lower value 0.993 | S. cerevisiae deletion strains, locus YOR070C, strain gyp1, stronger effect = lower value 1 | S. cerevisiae deletion strains, locus YOR080W, strain dia2, stronger effect = lower value 1.01 | S. cerevisiae deletion strains, locus YOR083W, strain WHI5 (second series), stronger effect = lower value 1 | S. cerevisiae deletion strains, locus YOR083W, strain WHI5, stronger effect = lower value 0.988 | S. cerevisiae deletion strains, locus YOR106W, strain vam3, stronger effect = lower value 1.02 | S. cerevisiae deletion strains, locus YOR136W, strain idh2, stronger effect = lower value 0.973 | S. cerevisiae deletion strains, locus YOR144C, strain elg1, stronger effect = lower value 0.987 | S. cerevisiae deletion strains, locus YOR184W, strain ser1, stronger effect = lower value 0.981 | S. cerevisiae deletion strains, locus YOR231W, strain MKK1, stronger effect = lower value 0.982 | S. cerevisiae deletion strains, locus YOR265W, strain rbl2, stronger effect = lower value 1 | S. cerevisiae deletion strains, locus YOR270C, strain vph1, stronger effect = lower value 1.11 | S. cerevisiae deletion strains, locus YOR290C, strain snf2, stronger effect = lower value 1 | S. cerevisiae deletion strains, locus YOR316C, strain cot1, stronger effect = lower value 0.984 | S. cerevisiae deletion strains, locus YPL051W, strain arl3, stronger effect = lower value 1.01 | S. cerevisiae deletion strains, locus YPL078C, strain atp4, stronger effect = lower value 1 | S. cerevisiae deletion strains, locus YPL106C, strain sse1, stronger effect = lower value 0.977 | S. cerevisiae deletion strains, locus YPL240C, strain hsp82, stronger effect = lower value 1 | S. cerevisiae deletion strains, locus YPL241C, strain CIN2, stronger effect = lower value 0.994 | S. cerevisiae deletion strains, locus YPL256C, strain CLN2, stronger effect = lower value 0.958 | S. cerevisiae deletion strains, locus YPR119W, strain clb2, stronger effect = lower value 0.981 | S. cerevisiae deletion strains, locus YPR141C, strain kar3, stronger effect = lower value 0.968 | S. cerevisiae deletion strains, locus YPR163C, strain tif3, stronger effect = lower value 0.989 | S. cerevisiae deletion strains, locus YPR167C, strain met16, stronger effect = lower value 0.985 | S. cerevisiae deletion strains, strain wtn01, stronger effect = lower value 0.992 | S. cerevisiae strains, strain wild type, stronger effect = lower value 0.981
